# In the library only some 18% were active in any assay of this set; here they are far more common.
# TDP1 inh: blocks human tyrosyl-DNA phosphodiesterase 1 | Q9NUW8 | recombinant TDP1, AlphaScreen DNA substrate cleavage | Potency, µM (series often up to 130 µM), for the others: at the top dose activity change, negative = inhibition, actives largely listed as inhibitors | 350,000 compounds, 0.28% hits | AID 485290; further: potency means the concentration at half of the fitted maximal effect; on the % scale 0 is the no-effect control and ±100 the full control effect; nearly all actives have a fitted effect of over 40% in size
# Target sequence (Q9NUW8 whole entry, looked up): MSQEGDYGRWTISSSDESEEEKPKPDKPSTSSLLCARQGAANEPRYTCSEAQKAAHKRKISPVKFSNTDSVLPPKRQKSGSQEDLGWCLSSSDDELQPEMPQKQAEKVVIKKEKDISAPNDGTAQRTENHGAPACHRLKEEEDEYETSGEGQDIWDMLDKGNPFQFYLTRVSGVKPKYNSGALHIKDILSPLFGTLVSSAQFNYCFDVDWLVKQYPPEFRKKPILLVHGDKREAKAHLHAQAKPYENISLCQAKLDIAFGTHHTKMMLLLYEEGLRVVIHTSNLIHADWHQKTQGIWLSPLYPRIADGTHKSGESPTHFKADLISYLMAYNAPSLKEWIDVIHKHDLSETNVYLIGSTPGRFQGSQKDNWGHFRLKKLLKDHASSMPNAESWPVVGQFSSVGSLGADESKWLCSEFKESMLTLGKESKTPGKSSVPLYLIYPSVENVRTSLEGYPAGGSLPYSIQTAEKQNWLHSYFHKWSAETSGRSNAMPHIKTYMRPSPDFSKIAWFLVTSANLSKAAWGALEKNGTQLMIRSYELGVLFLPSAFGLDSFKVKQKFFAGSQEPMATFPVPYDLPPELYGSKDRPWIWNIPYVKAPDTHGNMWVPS
#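 Tdp1 1 nM final; 15 min RT w/ cpd; substrate 15 nM, 5 min; beads 10 ug/ml, 10 min; AlphaScreen read. Neg ctrl: no enzyme.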
# TDP1 cell noCPT: qHTS for Inhibitors of human tyrosyl-DNA phosphodiesterase 1 (TDP1): qHTS in cells in absence of CPT | DT40 Tdp1-/- hTDP1 cells, no CPT, ATP luminescence, 48 h | Potency, µM (highest dose often 46.2 µM), without a hit: at the highest dose activity change, negative = growth inhibition, usual class: inhibitors | 420,000 compounds, 15% hits; further: potency means the concentration at half of the fitted maximal effect; on the % scale 0 is the no-effect control and ±100 the full control effect; nearly all actives have a fitted effect of over 55% in size
#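 Stably hTDP1-transfected Tdp1-null chicken DT40 cells were treated with library compounds minus camptothecin and grown for at least 48 hr at 37 °C, after which cellular ATP was quantified by luminescence.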
# TDP1 cell CPT: growth inhibition of DT40 Tdp1-/-;hTDP1 cells with camptothecin (screen for TDP1 inhibitors); chicken DT40 Tdp1-/-;hTDP1 cells + 20 nM CPT, ATP luminescence, 48 h; 420,000 compounds, 12% hits; Potency, µM (top dose mostly 46.2 µM), for the others: top-dose activity change, negative = growth inhibition, hits mostly inhibitors; further: potency means the concentration at half of the fitted maximal effect; on the % scale 0 is the no-effect control and ±100 the full control effect; nearly all actives have a fitted effect of over 55% in size
#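 Chicken DT40 Tdp1-/- cells stably complemented with human TDP1 were seeded at 400 cells/well in medium containing 20 nM camptothecin, exposed to pin-transferred compounds, and grown at 37 °C for at least 48 hr. Viability was read as ATP luminescence.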
# TGFb SMAD3 inh: blocks TGF-b signaling. Potency, µM (series often up to 46.1 µM), for inactives: top-dose activity, negative = inhibition, hits mostly inhibitors. HepG2 CAGA-GFP TGF-b/SMAD3 reporter, GFP fluorescence, 18 h; TGF-beta stimulated, 500 pg/mL final. 410,000 compounds, 1.2% hits; further: potency means the concentration at half of the fitted maximal effect; on the % scale 0 is the no-effect control and ±100 the full control effect; nearly all actives have a fitted effect of over 65% in size
#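 HEPG2 CAGA-GFP, 1000 cells/well; 2 h settle, 37 C; cpd via pin tool; TGF-b 500 pg/mL final; 18 h, 37 C; GFP imaging ex488/em500-530; %Activity normalised to -TGF-b and +DMSO controls; CRC fit, curve class.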
# IL1B secr inh: inhibitors of inflammasome signaling (IL-1 beta secretion) | THP-1 LPS/ATP IL-1B secretion, AlphaLISA, 16 h; stronger effect = lower value | activity change, % at 57.5 µM | 360,000 compounds, 4.7% hits; in the data active means activity change below about -50%; inconclusive means mostly about -30% to -49%; further: on the % scale 0 is the no-effect control and ±100 the full control effect
#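 Secreted IL-1B measured by AlphaLISA bead assay after 16 h compound exposure of THP-1 cells; compounds (final up to 57.5 uM) added 1 h before LPS (250 ng/mL) and ATP (1.25 mM) stimulation; lower signal means less secretion.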
# HepG2 tox: counter-screen for TGF-b inhibitors: cytotoxicity in HepG2 cells | Potency, µM (highest dose often 46.1 µM), without a hit: at the highest dose activity change, negative = cytotoxicity, actives largely listed as cytotoxic | 410,000 compounds, 0.76% hits | HepG2 CAGA-GFP viability, ATP luminescence, 18 h; further: potency means the concentration at half of the fitted maximal effect
#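 HepG2 CAGA-GFP cells (1000/well, DMEM with 1% FBS) received compound, then TGF-beta at 500 pg/mL final, and were incubated 18 hours at 37 degrees C. Viability was read by CellTiter-Glo luminescence. Media-only wells were set as complete cell-killing and DMSO as no toxicity.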
# * = called active by the depositor; ? = inconclusive; / = not tested or not shown; [ ] = dose if it differs, or a comment. Unless noted, the call rests on the fitted dose curve; in most records, active means well fitted curve in the direction sought with a large enough effect; inconclusive means small, poorly fitted or top-dose-only effect, or another doubt; inactive means no such curve, though single readings can be large; an effect the other way counts as inactive or inconclusive.
SMILES,TDP1 inh,TDP1 cell noCPT,TDP1 cell CPT,TGFb SMAD3 inh,IL1B secr inh,HepG2 tox
CC(C)(C)c1cccc(C2(O)C(=O)c3ccccc3C2=O)c1O,0.0%,9.2µM*,?,-10.0%,-24.7,-14.8%
C=CCn1c(SCc2c(F)cccc2Cl)nnc1-c1ccco1,2.0%,16.4µM*,20.6µM*,-9.1%,-25.9,-26.9%
Cc1ccccc1C(=O)NNC(=O)/C=C/c1ccccc1,0.0%,-0.4%,6.5%,1.4%,14.2,2.7%
CCc1cc2c(cc3c(=O)n(CC(=O)N4CCN(c5cccc(C)c5C)CC4)nc(CC)n32)s1,0.0%,-24.1%,0.2%,-22.2%,/,-11.0%
Cc1ccc(CNC(=O)CSc2c3c(nc4ccc(Cl)cc24)CCCC3)o1,3.6%,?,?,2.4%,-15.5,-32.6%
CSCC[C@H](NC(=O)c1ccc(Cl)c([N+](=O)[O-])c1)c1nc2ccccc2[nH]1,8.1%,?,?,-5.4%,-102.4*,-13.5%
COc1cc(-c2cc(NC=O)c3ncc(-c4ccccc4)n3c2)cc(OC)c1OC,/,?,?,?,/,-45.9%
CCN(CC)c1cc(C(F)(F)F)nc(-c2ccccn2)n1,1.0%,?,?,?,-8.9,-22.8%
CCOC(=O)c1c(Nc2ccc(C)cc2)nnc(-c2ccccc2)c1-c1ccccc1,/,18.4µM*,?,?,/,-16.8%
CCOc1ccc(CNC(=O)c2cc3c(=O)oc4ccc(C)cc4c3s2)cc1,4.6%,?,?,-10.3%,/,1.1%
Cc1ccccc1CNS(=O)(=O)c1csc(C(N)=O)c1,3.2%,1.6%,12.2%,8.1%,-7.5,-0.6%
CC1=C(c2ccc(Cl)cc2)S(=O)(=O)N=C1N1CCN(c2cccc(C(F)(F)F)c2)CC1,8.6%,20.6µM*,8.2µM*,?,/,-21.6%
Cc1ccc(C2=CC(c3cccs3)n3nnnc3N2)cc1 (stereo not drawn),2.0%,0.7%,?,39.3%,10.0,-15.2%
C[C@@H]1CN([C@@H](C)CO)C(=O)c2cc(Br)cnc2O[C@@H]1CN(C)Cc1ccc(Oc2ccccc2)cc1,/,16.4µM*,-1.3%,?,-51.6*,-35.0%
C[C@H](NS(=O)(=O)c1ccc(Cl)cc1)C(=O)OCC(=O)Nc1cc(S(=O)(=O)N2CCOCC2)ccc1Cl,/,0.8%,-0.7%,-17.9%,41.1,-40.2%
CO/N=C(\C(=O)N[C@@H]1C(=O)N2C(C(=O)[O-])=C(C[n+]3ccc(N)n3CCO)CS[C@H]12)c1csc(N)n1,/,-6.6%,3.4%,/,/,/
O=C(Nc1cc(C(F)(F)F)ccc1F)C1Cc2c(-c3ccccc3Oc3ccccc3)ccnc2O1 (stereo not drawn),/,18.4µM*,?,?,-0.9,-18.1%
CCCCc1ccc(S(=O)(=O)NC2CCS(=O)(=O)C2)cc1 (stereo not drawn),5.1%,20.6µM*,20.6µM*,-26.5%,4.8,-26.5%
COc1cc(OC)c2ccc(=O)oc2c1C(CCN1CCCC1)c1ccc2c(c1)OCO2 (stereo not drawn),11.5%,18.4µM*,?,-7.2%,-4.7,-14.0%
CCC(C)NC(=O)Cn1c(=O)n(CCCCCC(=O)NCc2ccccc2Cl)c(=O)c2sccc21 (stereo not drawn),0.0%,?,?,-4.2%,/,-12.6%
O=S(=O)(NCCS(=O)(=O)N1CCN(c2cccc(Cl)c2)CC1)c1ccc(F)cc1,5.3%,20.6µM*,-50.7%,-29.8%,/,-19.0%
CCN(c1ccccc1)S(=O)(=O)c1nnc(NC(=O)C2CCCCC2)s1,7.8%,-0.6%,3.2%,-25.0%,/,0.4%
CCOC(=O)c1ccc(NC(=O)CN(Cc2ccc(Cl)cc2)S(C)(=O)=O)cc1,9.1%,?,?,-4.5%,-17.3,-14.1%
FC(F)(F)c1cccc(OCC2CNC(=S)O2)c1 (stereo not drawn),/,-14.2%,-5.0%,-23.9%,17.1,-13.4%
CC(C)(C)OC(=O)C[C@H]1C/C=C\C[C@@H](CC(=O)NCCO)C(=O)NC[C@H](c2ccccc2)OC1=O,1.8%,-14.7%,4.3%,29.7%,31.7,7.9%
SMILES,TDP1 inh,TDP1 cell noCPT,TDP1 cell CPT,TGFb SMAD3 inh,IL1B secr inh,HepG2 tox
CCOc1ccc2nc(N3CCC(C(=O)Nc4nnc(CC)s4)CC3)sc2c1,9.8%,-1.2%,-25.8%,-14.3%,2.6,-16.7%
OCCCNc1cc(-c2ccccc2)nc2cc(-c3ccc(F)cc3)nn12,/,5.17µM*,8.2µM*,?,-90.5*,-23.2%
Cc1ccc(Cn2ncc3c(N4CCN(c5ccc(C)cc5)CC4)ncnc32)cc1,3.9%,?,-25.2%,-12.7%,35.4,-21.2%
Cc1cc(/C=N/O)c(C)n1-c1ccc(Br)cc1,5.8%,?,0.9%,-7.2%,0.0,-17.4%
CC(C)=CCn1c2ccc(NC(=S)NC3CC3)cc2c(=O)n1C,/,-29.3%,-14.3%,18.5%,30.5,-4.2%
COC(=O)c1c(C)oc2ccc(N(C(=O)Oc3ccccc3)S(=O)(=O)c3ccc(C(C)(C)C)cc3)cc12,3.1%[12.3 µM],1.46µM*,3.66µM*,-22.7%,/,-3.0%
c1coc(CNc2ncnc3c2[nH]c2ccccc23)c1,3.4%,14.1µM*,12.6µM*,-25.6%,/,-53.3%
COc1ccccc1NC(=O)Cc1ccc(-c2ccccc2)cc1,-2.8%,?,?,-24.5%,-79.5*,-42.1%
CC(C)(C)NC(=O)C(c1cccc2ccccc12)n1c(=O)c(-c2ccccc2)nc2ccccc21 (stereo not drawn),/,0.13µM*,20.6µM*,/,17.0,/
COc1ccc(NS(=O)(=O)c2cc(NC(=O)c3ccc(=O)[nH]n3)ccc2N2CCOCC2)cc1,-3.5%,?,?,24.7%,3.5,-8.9%
Cc1cc(C)c(C#N)c(SCCS(=O)(=O)c2ccc(Cl)cc2)n1,0.6%,?,?,2.5%,-76.3*,8.8%
O=C(c1cccc(S(=O)(=O)N2CCCC2)c1)N1CCN(c2ccccc2)CC1,-1.1%,?,?,3.9%,12.8,1.7%
CN(C)S(=O)(=O)c1ccc(N2CCCC2)c(C(=O)NNC(=O)COc2cccc(F)c2)c1,0.8%,-0.6%,4.2%,8.4%,-8.4,-15.8%
Cc1cc(F)ccc1S(=O)(=O)N1CCCCC1CCNC(=O)C(=O)NCc1ccccn1 (stereo not drawn),11.6%,16.4µM*,?,-13.9%,-0.4,0.0%
CCOC(=O)c1nc(Nc2ccccc2)c2ccccc2n1,0.5%,?,?,-3.8%,-20.9,-17.8%
